Measured values from PubChem BioAssay (NCATS).
Records with an inconclusive call do not appear. The source made the active and inactive calls. Unless noted, calls come from the whole dose curve; as a rule, active = well fitted curve in the direction sought with a large enough effect; inconclusive = small, poorly fitted or top-dose-only effect, or another doubt; inactive = no such curve, though single readings can be large; an effect the other way counts as inactive or inconclusive.

What was measured:
[1] = target: Luciferin 4-monooxygenase (Photinus pyralis) (UniProt P08659); assay: Biochemical firefly luciferase enzyme assay for NPC (AID 624030);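 note: purified P. pyralis luciferase at 10 nM with luciferin and ATP substrate; 0% = DMSO and -100% = full luciferase inhibition by PTC124 control; nearly all actives have a fitted effect of over 70% in size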
How it was run: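 Counter-screen for direct inhibition of the luciferase enzyme by approved-drug library compounds, run at 10 nM enzyme in 50 mM Tris acetate (final). Luminescence was read within 5 min of enzyme-buffer addition and normalized to PTC124 versus DMSO (0%).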

[2] = P-glycoprotein substrates identified in KB-8-5-11 adenocarcinoma cell line, qHTS therapeutic library screen (AID 1346987); note: % is set by controls: 0 for no effect and ±100 for the full control effect; nearly all actives have a fitted effect of over 65% in size
How it was run: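 KB-8-5-11: colchicine-selected sub-line of KB-3-1 over-expressing P-gp; assay medium lacked colchicine. 72 h drug exposure at 37 degree C, CellTiter-Glo.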

KB-3-1 = assay: Cytotoxic Profiling of Annotated Libraries Using Quantitative High-Throughput Screening (AID 1296008); conditions: Five cell lines viability, CellTiter-Glo ATP luminescence, 48-72 h; max response: stronger effect = lower value; note: % is set by controls: 0 for no effect and ±100 for the full control effect; nearly all actives have a fitted effect of over 60% in size
How it was run: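 Compounds were pin-transferred onto cells and incubated 48 or 72 hr at 37 degree Celsius, 95% humidity. CellTiter-Glo was added, plates sat 10 min at room temperature, then ATP-coupled luminescence was imaged as the viability read-out.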

astro = assay: Drug repurposing screens with cells derived from glioblastoma tumor samples (AID 1345199); conditions: viability, ATP luminescence, 48 h; series mostly up to 45.9 µM; note: % is set by controls: 0 for no effect and ±100 for the full control effect; nearly all actives have a fitted effect of over 40% in size
How it was run: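 Four patient lines of CD133+ GBM neurospheres were screened at several concentrations; hits were retested in those lines plus three slower-growing GBM lines, using 48-hour treatment and ATP-based viability.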

[3] = Primary qHTS for Huh7 cytotoxicity: counterscreen for inhibitors of MERS-S pseudotyped particle cell entry (AID 1479147; calls by dose curve; note: % is set by controls: 0 for no effect and ±100 for the full control effect); conditions: outcome: dose series up to 57.1 µM unless noted
[4] = Primary qHTS for inhibitors of MERS-S pseudo-typed particle cell entry (AID 1479149; calls by dose curve; note: nearly all actives have a fitted effect of over 60% in size)
[5] = Primary qHTS for Vero E6 cytotoxicity: counterscreen for inhibitors of SARS-S pseudo-typed particle cell entry (AID 1479150; calls by dose curve; note: % is set by controls: 0 for no effect and ±100 for the full control effect); conditions: outcome: dose series up to 57.1 µM unless noted
[6] = Cytotoxicity counterscreen for inhibitors of SARS-CoV-2 cell entry (AID 1645845; calls by dose curve; note: nearly all actives have a fitted effect of over 50% in size)
How it was run: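 Expi293F/hACE2 cells seeded overnight; cpd pin-transferred in DMSO, 1 h preincubation, + media, 48 h 37 C 5% CO2; ATPLite 1step luminescence; normalized to cells and no cells.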

[7] = Primary qHTS to identify inhibitors of SARS-CoV-2 cell entry (AID 1645846; calls by dose curve; note: nearly all actives have a fitted effect of over 45% in size); conditions: activity change, negative = inhibition: at 57.1 µM (top of the series) unless noted
How it was run: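 Luminescence readout (Bright-Glo luciferase) 48 h after pseudoparticle addition. HEK293-ACE2 cells, 1500/well; compound pre-incubation 1 h; Normalized to spike PP and bald PP.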

[8] = target: Glutathione peroxidase 1 (Homo sapiens) (UniProt P07203); assay: Primary qHTS Assay for Inhibitors of Recombinant Selenoprotein Glutathione Peroxidase 1 (GPX1) (AID 1845191); note: nearly all actives have a fitted effect of over 65% in size
How it was run: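 Recombinant GPX1 (10 nM final) was preincubated with compound for 30 min at room temperature, then reacted with 1 mM GSH, 0.5 mM CHP, 0.5 mM NADPH and 100 nM glutathione reductase; NADPH fluorescence (340/450 nm) was read at 0 and 15 min.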

[9] = target: Phospholipid hydroperoxide glutathione peroxidase GPX4 (Homo sapiens) (UniProt P36969); assay: Primary qHTS Assay for Inhibitors of Recombinant Selenoprotein Glutathione Peroxidase 4 (GPX4) (AID 1845192); note: nearly all actives have a fitted effect of over 65% in size
How it was run: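 GR-coupled readout: 100 nM GR, 1 mM GSH, 0.5 mM NADPH; NADPH fluorescence (ex 340/em 450 nm) read at t=0 and after 15 min RT. GPX4 200 nM, preincubated 30 min with compound; substrate 0.5 mM CHP.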

[10] = AP1 Signaling Pathway (AID 357; active = well fitted curve in either direction with a large enough effect, not every such curve was filed as active; note: % is set by controls: 0 for no effect and ±100 for the full control effect)
How it was run: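 AP-1-bla ME-180 cells with beta-lactamase reporter under AP-1 response element, stimulated with EC50 EGF; compounds titrated, 5 hours at 37 degrees Celsius. CCF4 read at 460/530 nm ratio; positive and negative modulators judged by AC50.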

[11] = NFAT Signaling Pathway (AID 444; active = well fitted curve in either direction with a large enough effect, not every such curve was filed as active;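 note: carbachol stimulus at about its EC50 of 1 µM final; % is set by controls: 0 for no effect and ±100 for the full control effect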); conditions: Jurkat NFAT-bla M1, carbachol, beta-lactamase ratio, 5 h
How it was run: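 Jurkat cells carrying an NFAT-driven β-lactamase reporter and co-transfected muscarinic M1 receptor were treated with compound plus carbachol (1 uM final, an EC50 level) for 5 h at 37 °C. CCF4 loading followed for 1 h at RT; 460/530 nm ratio gave %activity.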

[12] = Stat Signaling Pathway (AID 446; active = well fitted curve in either direction with a large enough effect, not every such curve was filed as active)
How it was run: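 ME-180 SIE-bla cells; overnight plating; cpd + IL-6 40 pM, 5 h, 37 C; LiveBLAzer 2.5 h RT; 460/530 nm emission ratio. Normalized to 300 pM IL-6 and 125 nM JAK inhibitor controls.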

[13] = target: Mitogen-activated protein kinase 10 (Mus musculus) (UniProt Q61831); assay: JNK3 AlphaScreen Assay (AID 530; active = well fitted curve in either direction with a large enough effect, not every such curve was filed as active)
How it was run: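 JNK3 came from HepG2 lysates pre-activated with IL-1beta and TNF-alpha and phosphorylated biotinylated GST-cJun (1-79) at 10 uM ATP, pH 7.6, room temperature. Compounds were titrated. AlphaScreen signal used anti-phospho-cJun (Ser73) antibody.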

[14] = target: 3',5'-cyclic-AMP phosphodiesterase 4B (Homo sapiens) (UniProt Q07343); assay: qHTS Assay for Inhibitors of PDE-IV (AID 607; active = well fitted activation curve with a large enough effect in the main read-out, with a control signal flat, not every such curve was filed as active; note: % of control where 0% means no effect)
How it was run: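 ACTOne HEK293 cells carry a modified cAMP-gated CNG channel and express endogenous PDE4; plated 1000 cells/well, compounds up to 22.9 uM final. Membrane-potential dye fluorescence (ex 535/em 590) was read; parental cells received 10 uM forskolin + 100 uM RO 20-1724.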

[15] = target: Guanine nucleotide-binding protein G(i) subunit alpha-1 (Homo sapiens) (UniProt P63096); assay: qHTS Assay for Inhibitors of RGS12 GoLoco Motif Activity (Green Fluorophore) (AID 879);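 note: 0% = labeled peptide with Gαi1 and full inhibition = labeled peptide alone without protein; negative values mean loss of peptide binding seen as reduced polarization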
How it was run: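 Fluorescence polarization assay: 50 nM Gαi1 with 10 nM FITC-labeled RGS12 GoLoco peptide in 10 mM Tris pH 7.5, 150 mM NaCl, 0.1 mM GDP, 0.05% NP40, 10 min at room temperature with compound.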

[16] = qHTS Assay for Identification of Small Molecule Antagonists for NFkB Signaling Pathway (AID 895; active = well fitted inhibition curve with a large enough effect in the signal ratio, with a control signal flat, not every such curve was filed as active; the % refers to the signal ratio; note: % is set by controls: 0 for no effect and ±100 for the full control effect)
How it was run: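 NFkB-bla ME-180 cervical carcinoma cells with beta-lactamase reporter under NFkB response element; compounds added, then TNF alpha at 10 pM final (EC50), 5 h at 37 C. LiveBLAzer substrate 2 h, room temperature; emission 460/530 nm at 405 nm excitation.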

[17] = qHTS Assay for Identification of Small Molecule Agonists for Thrombopoietin (TPO) Signaling Pathway (AID 917); note: % is set by controls: 0 for no effect and ±100 for the full control effect
How it was run: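 Murine Ba/F3 cells stably expressing human TPO receptor and a Glycoprotein IIb promoter–luciferase reporter were IL-3-starved overnight, then treated with compounds plus TPO (26 pM final, its EC50) for 24 hrs at 37 C; luminescence was read.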

[18] = target: Pyruvate kinase (Leishmania mexicana) (UniProt Q27686); assay: qHTS Validation Assay for Inhibitors of Leishmania Mexicana Pyruvate Kinase (AID 945);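 note: 0% = DMSO only neutral control wells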
How it was run: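 An endpoint luciferase assay: 0.2 nM LmPYK E451W turns over 0.5 mM PEP with 0.1 mM ADP for 1 h at room temperature, pH 7.2, before PKLight addition. Values are normalized to DMSO-only wells.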

[19] = target: Pyruvate kinase PKM (Homo sapiens) (UniProt P14618); assay: qHTS Assay for Activators of Human Muscle Pyruvate Kinase (AID 954; active = well fitted curve in the direction sought with a large enough effect, not every such curve was filed as active;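 note: 0% = uninhibited enzyme and -100% = no enzyme or full thiadiazolimine inhibition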)
How it was run: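 Luminescence from a luciferase ATP-detection/stop reagent reported PKM2 activity. Reactions contained 0.1 nM purified human enzyme, 0.5 mM PEP, 0.1 mM ADP and 7 mM MgCl2 at pH 7.2, run 1 h at RT.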

[20] = target: Alpha-galactosidase (Coffea arabica) (UniProt Q42656); assay: Counterscreen for Glucocerebrosidase Inhibitors: qHTS Assay for Coffee Bean alpha-Galactosidase at pH 4.5 (AID 957);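 note: plate controls were enzyme alone for no effect and no enzyme for full effect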
How it was run: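 Green coffee bean enzyme (2 nM final) was incubated with compounds (0.7 nM to 77 uM) and 4-methylumbelliferyl alpha-D-galactopyranoside (80 uM final) in 50 mM citric acid, 0.005% Tween-20, pH 4.5, 20 min at room temperature; AC50 from Hill fits.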

[21] = target: Alpha-galactosidase A (Homo sapiens) (UniProt P06280); assay: Counterscreen for Glucocerebrosidase Inhibitors: qHTS Assay for Human alpha-Galactosidase at pH 4.5 (AID 992); note: 0% is about no effect
How it was run: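 Enzyme at 2 nM final was combined with compound (0.7 nM to 77 uM) and 80 uM 4-methylumbelliferyl alpha-D-galactopyranoside in 50 mM citric acid, 0.005% Tween-20, pH 4.5. After 20 min at room temperature, fluorescence was read (Ex 365/Em 440 nm); AC50 came from Hill fits.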

[22] = target: alpha-glucosidase (Oryza sativa, rice) (UniProt Q653V4); assay: Counterscreen for Glucocerebrosidase Inhibitors: qHTS Assay for Rice alpha-Glucosidase at pH 5.0 (AID 997);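 note: 0% = full activity with enzyme and -100% = basal without enzyme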
How it was run: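 Rice alpha-glucosidase (4 nM final) with 400 uM 4-methylumbelliferyl-alpha-D-glucopyranoside in citrate buffer pH 5.0, 20 min at room temperature, stopped at pH 10; fluorescence 365/440 nm, compounds 0.7 nM–77 uM, AC50 from Hill fits.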

[23] = target: Alpha-galactosidase (Coffea arabica) (UniProt Q42656); assay: Counterscreen for Glucocerebrosidase Inhibitors: qHTS Assay for Coffee Bean alpha-Galactosidase at pH 5.9 (AID 998);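 note: plate controls were uninhibited enzyme for no effect and no-enzyme basal signal for full effect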
How it was run: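 Green coffee bean enzyme (2 nM final) was incubated with compounds (0.7 nM–77 uM) and 4-methylumbelliferyl alpha-D-galactopyranoside (80 uM) in citrate buffer pH 5.9, 20 min at room temperature. High-pH stop; fluorescence 365/440 nm; AC50 from Hill fits.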

Furin (Homo sapiens) = Furin (Homo sapiens) (UniProt P09958); assay: Furin counterscreen qHTS for Zika virus inhibitors (AID 1347149);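 note: purified recombinant full-length human furin enzyme at 5 nM; fluorescence gain from furin cutting a BOC-RVRR-AMC peptide substrate over 15 min; top concentration of the series differs between compounds; plate controls were no-inhibitor control for no effect and no-enzyme control for full effect; nearly all actives have a fitted effect of over 70% in size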
How it was run: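 Fluorogenic cleavage of BOC-RVRR-AMC (2 microM final, Km ~15 µM) was monitored (ex 340, em 450 nm) at 37C after 15 min RT preincubation of 5 nM furin with compounds in HEPES pH 7.0 buffer with CaCl2 and Triton X-100. Percent inhibition was fitted to a 4-parameter Hill curve.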

[24] = Vero cells viability qHTS for Zika virus inhibitors (AID 1347167); note: % is set by controls: 0 for no effect and ±100 for the full control effect
How it was run: (§1)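 Counter-screen for cytotoxicity of hits from NS2B-NS3 protease qHTS. Overnight-attached cells (2.5 x 10^5 cells/mL, DMEM/4% FBS) were dosed in titration, incubated 24 to 48 hours, then assayed by CellTiter Glo.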

[25] = HepG2 cells viability qHTS for Zika virus inhibitors (AID 1347168); note: % is set by controls: 0 for no effect and ±100 for the full control effect
How it was run: as §1

[26] = Tertiary RLuc qRT-PCR qHTS assay for Zika virus inhibitors (AID 1347169); note: nearly all actives have a fitted effect of over 55% in size; note: potency is the fitted concentration of half-maximal effect
How it was run: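 Vero cells (1,000 per well) plated overnight at 37 degrees C, treated with compound in DMSO, then infected with recombinant ZIKV-RLuc (Cambodian) at MOI 1-2 for 48-72 hrs. Live-cell Renilla luciferase substrate added; luminescence read after 1-1.5 hrs.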

[27] = qHTS Assay for Identifying Gametocytocidal Compounds (AID 743244);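 note: % is set by controls: 0 for no effect and ±100 for the full control effect; actives lower the fluorescent signal which means gametocytes are killed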; conditions: P. falciparum 3D7 stage III-V gametocytes, alamarBlue, 72 h; max response: stronger effect = lower value
How it was run: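 Stage III-V P. falciparum 3D7 gametocytes, 20,000 per well, were exposed to compounds for 72 h at 37C, 5% CO2. AlamarBlue was then added for 24 h and viability was read as fluorescence at Ex 525/Em 598 nm.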

Luciferin 4-monooxygenase (Photinus pyralis), sequence (P08659 whole entry, looked up): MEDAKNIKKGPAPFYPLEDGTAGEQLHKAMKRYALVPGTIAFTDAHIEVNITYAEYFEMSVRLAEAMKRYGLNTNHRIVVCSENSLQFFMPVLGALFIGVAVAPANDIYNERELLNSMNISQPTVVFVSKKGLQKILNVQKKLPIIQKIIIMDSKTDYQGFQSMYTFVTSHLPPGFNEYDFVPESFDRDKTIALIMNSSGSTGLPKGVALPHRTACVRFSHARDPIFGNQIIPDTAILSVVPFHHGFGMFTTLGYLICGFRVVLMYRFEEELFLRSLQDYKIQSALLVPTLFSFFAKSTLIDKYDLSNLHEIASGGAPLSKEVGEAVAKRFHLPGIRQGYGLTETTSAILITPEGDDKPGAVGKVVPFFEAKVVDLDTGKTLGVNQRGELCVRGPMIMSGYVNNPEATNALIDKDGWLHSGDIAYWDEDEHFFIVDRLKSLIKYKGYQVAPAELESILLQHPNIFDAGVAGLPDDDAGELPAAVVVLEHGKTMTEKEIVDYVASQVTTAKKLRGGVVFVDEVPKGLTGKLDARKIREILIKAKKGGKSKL
Alpha-galactosidase (Coffea arabica), sequence (Q42656 whole entry, looked up): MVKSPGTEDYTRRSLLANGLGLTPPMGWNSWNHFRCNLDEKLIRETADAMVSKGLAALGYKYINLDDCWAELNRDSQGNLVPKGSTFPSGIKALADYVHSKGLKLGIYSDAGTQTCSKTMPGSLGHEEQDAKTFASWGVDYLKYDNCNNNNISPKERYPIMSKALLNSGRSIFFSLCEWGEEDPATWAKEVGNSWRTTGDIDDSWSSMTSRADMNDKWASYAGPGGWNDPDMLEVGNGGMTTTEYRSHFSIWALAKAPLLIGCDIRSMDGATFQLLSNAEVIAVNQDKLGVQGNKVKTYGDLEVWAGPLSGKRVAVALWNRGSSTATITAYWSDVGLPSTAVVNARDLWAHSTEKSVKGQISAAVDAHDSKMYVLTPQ
Glutathione peroxidase 1 (Homo sapiens), sequence (P07203 whole entry, looked up): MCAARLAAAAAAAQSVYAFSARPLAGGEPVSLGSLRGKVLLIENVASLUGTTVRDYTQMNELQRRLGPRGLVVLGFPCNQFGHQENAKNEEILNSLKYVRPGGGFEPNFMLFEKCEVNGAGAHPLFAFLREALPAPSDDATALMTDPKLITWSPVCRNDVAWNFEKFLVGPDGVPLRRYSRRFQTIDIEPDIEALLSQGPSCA
Furin (Homo sapiens), sequence (P09958 whole entry, looked up): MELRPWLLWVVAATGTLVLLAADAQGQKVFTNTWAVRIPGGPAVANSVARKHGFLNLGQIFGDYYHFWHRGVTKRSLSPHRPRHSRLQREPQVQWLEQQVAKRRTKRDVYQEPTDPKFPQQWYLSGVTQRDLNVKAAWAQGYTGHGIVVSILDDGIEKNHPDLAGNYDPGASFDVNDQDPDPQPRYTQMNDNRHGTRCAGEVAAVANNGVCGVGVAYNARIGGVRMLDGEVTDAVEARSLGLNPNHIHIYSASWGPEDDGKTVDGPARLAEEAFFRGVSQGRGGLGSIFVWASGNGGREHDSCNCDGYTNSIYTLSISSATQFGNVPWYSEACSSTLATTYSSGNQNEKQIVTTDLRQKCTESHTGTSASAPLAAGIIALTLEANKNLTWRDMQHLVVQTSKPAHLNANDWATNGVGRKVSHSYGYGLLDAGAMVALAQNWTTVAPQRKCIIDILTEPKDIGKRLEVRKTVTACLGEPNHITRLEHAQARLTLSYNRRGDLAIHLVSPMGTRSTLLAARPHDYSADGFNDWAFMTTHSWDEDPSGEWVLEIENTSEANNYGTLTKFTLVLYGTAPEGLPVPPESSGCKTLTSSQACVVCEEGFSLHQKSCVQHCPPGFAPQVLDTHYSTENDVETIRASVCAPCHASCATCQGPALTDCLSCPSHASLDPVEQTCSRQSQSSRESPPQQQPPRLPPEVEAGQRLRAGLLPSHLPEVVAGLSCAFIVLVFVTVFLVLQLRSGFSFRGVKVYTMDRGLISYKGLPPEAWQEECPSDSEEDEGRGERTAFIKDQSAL
Guanine nucleotide-binding protein G(i) subunit alpha-1 (Homo sapiens), sequence (P63096 whole entry, looked up): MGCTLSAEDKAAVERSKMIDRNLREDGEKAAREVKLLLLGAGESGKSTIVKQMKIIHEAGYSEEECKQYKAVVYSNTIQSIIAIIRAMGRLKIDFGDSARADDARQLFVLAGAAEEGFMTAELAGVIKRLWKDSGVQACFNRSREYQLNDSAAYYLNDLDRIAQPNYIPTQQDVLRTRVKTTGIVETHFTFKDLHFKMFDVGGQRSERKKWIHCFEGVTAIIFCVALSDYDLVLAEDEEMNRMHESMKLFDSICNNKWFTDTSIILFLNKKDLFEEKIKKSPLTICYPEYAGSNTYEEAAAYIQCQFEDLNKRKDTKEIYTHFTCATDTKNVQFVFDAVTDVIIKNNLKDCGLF
Phospholipid hydroperoxide glutathione peroxidase GPX4 (Homo sapiens), sequence (P36969 whole entry, looked up): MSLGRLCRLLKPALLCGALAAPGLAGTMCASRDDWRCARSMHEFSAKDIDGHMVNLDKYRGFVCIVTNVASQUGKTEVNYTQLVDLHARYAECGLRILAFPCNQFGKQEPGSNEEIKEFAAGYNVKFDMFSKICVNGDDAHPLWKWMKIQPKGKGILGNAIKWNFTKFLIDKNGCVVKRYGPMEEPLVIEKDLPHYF
Alpha-galactosidase A (Homo sapiens), sequence (P06280 whole entry, looked up): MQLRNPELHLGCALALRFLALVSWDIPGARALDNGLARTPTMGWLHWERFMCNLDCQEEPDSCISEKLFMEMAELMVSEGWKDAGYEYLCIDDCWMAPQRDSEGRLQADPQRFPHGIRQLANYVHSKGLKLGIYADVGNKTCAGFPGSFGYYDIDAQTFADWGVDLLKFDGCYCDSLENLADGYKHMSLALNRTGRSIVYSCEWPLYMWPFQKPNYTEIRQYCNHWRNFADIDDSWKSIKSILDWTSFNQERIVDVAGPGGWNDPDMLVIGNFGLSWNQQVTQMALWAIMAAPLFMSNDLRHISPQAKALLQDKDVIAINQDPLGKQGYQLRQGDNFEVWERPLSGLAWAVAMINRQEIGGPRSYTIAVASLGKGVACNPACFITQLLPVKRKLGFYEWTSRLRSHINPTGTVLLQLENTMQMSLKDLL
3',5'-cyclic-AMP phosphodiesterase 4B (Homo sapiens), sequence (Q07343 whole entry, looked up): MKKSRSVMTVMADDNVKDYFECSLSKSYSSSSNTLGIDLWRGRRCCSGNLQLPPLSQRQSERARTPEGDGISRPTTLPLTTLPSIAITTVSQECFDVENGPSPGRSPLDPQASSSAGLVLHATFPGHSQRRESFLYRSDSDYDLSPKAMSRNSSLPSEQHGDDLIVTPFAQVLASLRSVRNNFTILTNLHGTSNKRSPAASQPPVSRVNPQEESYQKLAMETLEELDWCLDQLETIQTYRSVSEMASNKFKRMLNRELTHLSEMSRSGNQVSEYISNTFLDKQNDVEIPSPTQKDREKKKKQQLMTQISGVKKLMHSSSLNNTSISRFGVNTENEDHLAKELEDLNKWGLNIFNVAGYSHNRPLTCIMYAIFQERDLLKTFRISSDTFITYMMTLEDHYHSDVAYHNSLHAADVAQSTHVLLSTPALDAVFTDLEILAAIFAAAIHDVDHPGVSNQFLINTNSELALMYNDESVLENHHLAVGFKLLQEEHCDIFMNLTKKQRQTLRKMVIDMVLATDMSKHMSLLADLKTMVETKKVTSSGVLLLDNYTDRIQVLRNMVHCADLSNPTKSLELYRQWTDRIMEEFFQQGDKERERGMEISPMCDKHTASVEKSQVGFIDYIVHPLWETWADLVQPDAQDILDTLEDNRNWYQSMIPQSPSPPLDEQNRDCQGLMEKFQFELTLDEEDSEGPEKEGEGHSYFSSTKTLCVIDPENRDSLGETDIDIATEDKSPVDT
Pyruvate kinase (Leishmania mexicana), sequence (Q27686 2-499 E452W): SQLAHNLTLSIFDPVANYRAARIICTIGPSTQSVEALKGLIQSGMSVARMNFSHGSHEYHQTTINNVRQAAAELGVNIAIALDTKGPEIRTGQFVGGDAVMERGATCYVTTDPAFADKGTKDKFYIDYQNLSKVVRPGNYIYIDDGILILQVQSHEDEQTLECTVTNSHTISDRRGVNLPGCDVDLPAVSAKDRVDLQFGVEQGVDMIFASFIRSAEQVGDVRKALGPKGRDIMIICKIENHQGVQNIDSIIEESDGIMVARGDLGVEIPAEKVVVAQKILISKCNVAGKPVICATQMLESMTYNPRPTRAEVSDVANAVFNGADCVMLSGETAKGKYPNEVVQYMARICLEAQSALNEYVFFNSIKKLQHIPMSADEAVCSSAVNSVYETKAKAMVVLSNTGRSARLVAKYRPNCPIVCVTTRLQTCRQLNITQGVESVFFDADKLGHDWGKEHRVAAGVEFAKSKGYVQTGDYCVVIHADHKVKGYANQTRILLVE
Pyruvate kinase PKM (Homo sapiens), sequence (P14618 whole entry, looked up): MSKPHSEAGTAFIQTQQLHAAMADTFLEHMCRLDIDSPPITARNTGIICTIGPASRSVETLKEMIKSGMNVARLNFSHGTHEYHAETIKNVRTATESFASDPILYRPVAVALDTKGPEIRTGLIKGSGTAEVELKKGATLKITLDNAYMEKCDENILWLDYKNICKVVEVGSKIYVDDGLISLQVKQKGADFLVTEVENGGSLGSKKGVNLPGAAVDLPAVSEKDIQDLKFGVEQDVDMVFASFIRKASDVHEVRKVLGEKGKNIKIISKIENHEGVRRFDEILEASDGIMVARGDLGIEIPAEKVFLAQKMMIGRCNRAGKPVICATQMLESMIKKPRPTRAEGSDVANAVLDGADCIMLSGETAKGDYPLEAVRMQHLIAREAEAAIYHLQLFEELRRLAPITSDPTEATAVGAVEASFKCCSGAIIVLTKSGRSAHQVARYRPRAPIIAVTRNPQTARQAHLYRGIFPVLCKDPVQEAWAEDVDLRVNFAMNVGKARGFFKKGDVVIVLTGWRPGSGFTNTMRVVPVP

CN(C)CCO
inactive: Potency [1] | Potency [2] | max response (KB-3-1) -9.6% | Potency (astro)

CCOC(=O)C1(c2ccccc2)CCCN(C)CC1 (configuration not stated)
inactive: Potency [1] | Potency [2] | outcome [3] | Potency [4] | outcome [5] | Potency [6] | Potency [8] | Potency [9] | max response (KB-3-1) -5.26% | Potency (astro)
-23.2%: activity change, negative = inhibition [7]

CN1CC[C@@]23CCCC[C@@H]2[C@@H]1Cc1ccc(O)cc13
inactive: outcome [10] | activity change, negative = inhibition ([11]; at 17.2 µM (top of the series)) -12.7% | activity change, negative = inhibition ([11]; at 38 µM (top of the series)) -7.37% | outcome [12] | outcome [13] | Potency [14] | outcome [15] | Potency [16] | outcome [17] | outcome [18] | outcome [19] | outcome [20] | outcome [21] | outcome [22] | outcome [23] | Potency [1] | Potency [2] | Potency (Furin (Homo sapiens)) | Potency [24] | Potency [25] | Potency [26] | max response (KB-3-1) -20.8% | Potency (astro)

C[C@H]1[C@H]2Cc3ccc(O)cc3[C@]1(C)CCN2CCc1ccccc1
active: Potency [26] 47.5 µM
inactive: Potency (Furin (Homo sapiens)) | Potency [24] | Potency [25] | max response (KB-3-1) -3.9%

CN[C@]1(c2ccccc2Cl)CCCCC1=O
inactive: Potency [2] | max response (KB-3-1) -15.2% | Potency (astro)

C/C=C(\CC)C(=O)NC(N)=O
inactive: Potency [1] | Potency [2] | max response (KB-3-1) -1.21% | Potency (astro)

C[C@@H]1[C@H]2Cc3ccc(O)cc3[C@]1(C)CCN2C
inactive: Potency [2] | max response (KB-3-1) -14.3% | Potency (astro)

CC(C)=CCN1CC[C@]2(C)c3cc(O)ccc3C[C@H]1[C@H]2C
inactive: max response [27] 2.13% | outcome [3] | Potency [4] | outcome [5] | Potency [6] | Potency [8] | max response (KB-3-1) -17.1% | Potency (astro)
-30.2% [at 114 µM]: activity change, negative = inhibition [7]
